# From the supplement of paper PMC6555819
# Columns and labels:
# Assay in all cases: PBM binding z-score (relative to random genomic background probes); higher = stronger binding; sequences stand for … in GC…GCGATTGACAGCGTAGAATGAAGG
# [1] = test system: PPARg:RXRa DBDmut IVT, anti-RXR (DBD mutation: RXRa K156A/R161A, NR concentration 270 nM, RXRa partner concentration 90 nM)
# Method in brief: (§1)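 The probes on custom Agilent 4×180K protein-binding microarrays were double-stranded, with 34-nt variable regions bearing direct-repeat seeds, single-nucleotide variants, half-site ablations and random human genomic background sequences. Incubation lasted 1 h with ligand-free nuclear receptor dimers in PBS pH 7.4, 2% milk, 0.02% Triton X-100, 1 mM DTT, 0.2 mg/mL BSA and 0.4 mg/ml salmon testes DNA. Antibodies against each partner (one per run) detected bound dimers, and fluorescence scans were regression-normalized. Binding z-scores take the random background probes as reference.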
# [2] = test system: PPARg:RXRa IVT, anti-PPARg (NR concentration 270 nM, RXRa partner concentration 90 nM)
# Method in brief: as §1
# [3] = test system: PPARg DBDmut:RXRa IVT, anti-PPARg (DBD mutation: PPARg1 K132A/R137A, NR concentration 270 nM, RXRa partner concentration 90 nM)
# Method in brief: as §1
# [4] = test system: PPARg DBDmut IVT, anti-PPARg (DBD mutation: PPARg1 K132A/R137A, NR concentration 270 nM)
# Method in brief: as §1
# [5] = test system: PPARg homodimer (NR concentration 180 nM)
# Method in brief: as §1
# [6] = test system: PXR:RXRa (NR concentration 270 nM, RXRa partner concentration 90 nM)
# Method in brief: as §1
# [7] = test system: PXR homodimer (NR concentration 270 nM)
# Method in brief: as §1
# [8] = test system: RARa:RXR (NR concentration 270 nM, RXRa partner concentration 90 nM)
# Method in brief: as §1
# [9] = test system: RARa homodimer (NR concentration 270 nM)
# Method in brief: as §1
# [10] = test system: RARb:RXRa (NR concentration 270 nM, RXRa partner concentration 90 nM)
# Method in brief: as §1
# [11] = test system: RARb homodimer (NR concentration 270 nM)
# Method in brief: as §1
# [12] = test system: RARg:RXRa (NR concentration 270 nM, RXRa partner concentration 90 nM)
# Method in brief: as §1
# [13] = test system: RARg homodimer (NR concentration 270 nM)
# Method in brief: as §1
# [14] = test system: RXRa DBDmut IVT, anti-RXR (DBD mutation: RXRa K156A/R161A, NR concentration 90 nM)
# Method in brief: as §1
# [15] = test system: RXRa homodimer (NR concentration 180 nM)
# Method in brief: as §1
# [16] = test system: THRa homodimer (NR concentration 90 nM)
# Method in brief: as §1
# [17] = test system: VDR homodimer (NR concentration 270 nM)
# Method in brief: as §1
# [18] = test system: VDR:RXRa (NR concentration 270 nM, RXRa partner concentration 90 nM)
# Method in brief: as §1
Sequence,PBM binding z-score [1],PBM binding z-score [2],PBM binding z-score [3],PBM binding z-score [4],PBM binding z-score [5],PBM binding z-score [6],PBM binding z-score [7],PBM binding z-score [8],PBM binding z-score [9],PBM binding z-score [10],PBM binding z-score [11],PBM binding z-score [12],PBM binding z-score [13],PBM binding z-score [14],PBM binding z-score [15],PBM binding z-score [16],PBM binding z-score [17],PBM binding z-score [18]
TAGCCGAGGTCAGATCGGGCCAGTATACGCTATA,0.468,2.23,0.311,-0.734,1.19,4.38,-0.437,3.81,-0.0454,4.42,3.62,5.06,5.59,2.66,4.74,1.32,2.08,–
GCATATAGGTCATACAAGGTGAAAGTCCGATTGT,6.81,7.41,3.79,2.08,2.85,4.68,0.812,4.41,1.09,4.29,3.94,5.1,4.65,1.98,4.8,1.62,1.23,–
CGTCCAAGGTCATAGGAGGTCAGAGAAGACAGAT,3.19,4.81,1.6,0.958,3.89,6.83,4.38,6.6,1.92,5.51,5.31,6.78,7.13,4.15,6.71,3.44,4.23,–
AATACAGGGTCATCGGAGGCCAGAGTACGCACAG,2.24,4.03,1.88,1.83,2.39,5.97,0.898,4.9,1.32,4.47,4.26,5.91,5.05,3.51,6.76,1.96,3.88,–
ATATGCAGGTTAGCTGGGGTCATTCAGACTAGGC,2.79,2.76,0.943,1.03,1.18,6.31,2.68,5.26,0.349,3.15,3.72,4.14,3.11,1.89,5.56,2.98,4.17,–
GGAACGTGGGCATTCGAGTTGATAGCATGGCGAT,-0.654,-0.803,-0.387,-0.8,-0.877,-0.129,-0.516,-0.333,-0.773,-0.433,-0.657,-0.318,-0.321,-0.166,-0.389,-1.07,0.0395,-0.17
ACTCGGAGGACAAAGATCAGAGCTACGCCAGTGA,0.131,-0.127,-1.09,-0.113,-0.398,-0.522,-0.433,-0.384,-0.637,0.778,-0.272,0.568,0.931,0.426,0.18,-0.696,-0.571,–
CTCGAAAGGTCGTGCTCAGGTCAGTATACCAAAC,1.1,2.14,1.37,1.38,3.94,5.57,1.25,6.37,0.951,4.41,4.16,7.03,4.92,2.37,5.35,2.7,2.45,–
CAAACTAGGTCATGAGGTCAAAGTCCGCTTCCCG,8.1,8.5,2.32,1.99,5.08,5.91,4.28,6.92,2.05,5.03,5.22,7.26,6.81,3.45,7.98,4.88,5.84,–
CAAACCAGGTCACCGGAAGGTCAAAGTCCGCATG,5.78,6.75,1.83,1.5,9.32,6.5,3.77,8.09,3.77,5.33,5.65,8.7,7.24,3.06,7.56,4.28,3.95,–
GCTAGTTGGTCAGTAAAAGGTAACACACCGGTCG,0.651,0.622,-0.712,0.0528,0.535,0.2,0.0944,0.372,0.548,1.03,1.31,0.845,0.741,0.148,0.462,0.175,0.0919,–
TCTGCTAGGTCAACGAAGGTCAGCTAATCTGCTA,4.15,4.53,0.834,0.313,3.51,5.64,0.241,4.51,0.797,4.95,5.28,5.51,6.42,1.14,4.18,1.69,1.38,–
CCTAGTTGGTCAACGTCACACACGCTATAGGTAC,2.03,1.8,0.867,0.424,1.37,0.444,0.536,0.716,1.34,1.21,1.13,0.774,1.18,0.857,0.526,0.632,0.435,–
TAGCCTAGGTCAGATCGGGTCAGTATACGCTATA,0.599,2.06,-0.409,0.264,0.633,4.16,-0.399,2.21,-0.275,3.55,3.56,3.77,4.62,-0.194,2.58,1.29,0.51,–
CAAACTAGGTCACTGAGGTCAAAGTCCGTGCGTA,8.41,8.65,1.56,0.597,4.26,6.53,12.1,6.4,0.887,4.89,5.53,6.59,7.09,3.56,6.35,5.12,7.63,–
TTACCAAGGTGAGCTGAGGTCATTGATCCAACTC,1.49,2.8,-0.00582,-0.0839,1.23,6.15,3.42,4.75,0.362,3.44,3.91,3.65,3.31,0.946,4.03,4.43,4.32,–
CCTTACGGGTCACTCGAGGTTATAGCATCGGAGT,2.22,3.7,0.422,0.0524,1.69,5.71,0.375,3.69,0.443,3.91,3.27,4.49,3.78,1.69,4.75,0.632,2.08,–
CCTAGCAGGTCAATCTGGGTCACTCAAGGCTTGA,5.78,6.18,1.08,-0.626,2.33,5.31,0.0416,4.45,0.436,3.96,4.09,4.92,5.25,2.2,4.25,1.44,1.66,–
CGAACTAGATCAGAACAGGACAGTGAAGGATGAT,0.901,0.144,0.0731,0.309,0.437,-0.412,0.0691,-0.383,0.626,-0.179,0.0748,-0.355,0.431,0.063,0.00592,-0.243,-0.111,–
CAAACTAGGTCACGCAAGGTCAAAGTCGAATGAC,8.48,9.3,4.39,5.78,5.5,7.23,3.2,6.68,4.04,5.5,5.54,6.98,7.6,3.02,6.98,4.21,4.65,–
